Measurements from PubChem BioAssay (NCI).
Compounds without any hit were thinned out: in the full panel of roughly 83,000, 20% have a hit.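 Assay: single dose, 48 h. Readout: percent growth (0 = no net growth; negative = cell death). Active: <10.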 Values without a mark were called inactive. Calls of active or inactive are those of the source.

The molecules below were run on SK-MEL-28 melanoma (assay: NCI-60 one-dose screen, 48 h (100 = growth as untreated, 0 = no growth, -100 = all killed)). Conditions: 10 µM unless noted.
In the case of `COc1cc2cc(Oc3ccc(NC(=O)Nc4ccc(Cl)c(C(F)(F)F)c4)cc3)c(C)nc2cc1OCCN1CCCCC1`, the growth is reported as -86% (active). `CN1CCN(c2ccc3nc(-c4ccc5nc(-c6ccc(C(F)(F)F)cc6)[nH]c5c4)[nH]c3c2)CC1` was tested, and the growth was 63.2%. `Cc1c(C(=O)Nc2nc(-c3ccccc3)cs2)nnn1-c1ccccc1Br` showed a growth of 44.5% [50 µM]. For `Clc1ccc(Nc2nc(Nc3ccccc3)nc(Nc3ccc(-c4cc(-c5ccc(Cl)cc5)on4)cc3)n2)cc1`, the growth was 77.7%. `C=C1CC[C@@H]2[C@@](C)(CCC[C@]2(C)C(=O)O)[C@@H]1CC[C@H](CO)CCO` gave a growth of 105%. Molecule `COC(=O)CCC(=O)c1ccccc1` has a growth of 108%. Work on `COc1ncnc2c1ncn2C/C(Br)=C(\Br)CCl` yielded a growth of 77.4%. `CN1CCC(OC2c3ccccc3CCc3ccccc32)CC1` gave a growth of 94.2%. For `O=[N+]([O-])c1ccc(C=C2C(Cl)=C(Cl)C(Cl)=C2Cl)cc1`, the growth was 107%. In the case of `COc1ccc(OC)c(/C=C2\Oc3cc(O)ccc3C2=O)c1`, the growth is reported as 88.5%. Molecule `COC(=O)[C@@]12CC[C@@H](C)[C@]3(C[C@@H](c4ccoc4)OC3=O)[C@H]1CC[C@@H]1O[C@@]12C` has a growth of 103%. For `COc1ccc(-c2nc3sc(C)cn3c2/C=C/C(=O)c2cc(OC)c(OC)c(OC)c2)cc1`, the growth was 41.4%. `C=CC(=O)N1CC2(CC(n3nc(-c4ccc(Oc5ccccc5)cc4)c4c(N)ncnc43)C2)C1` gave a growth of 29%. `Cc1cc(=O)c2c(C)ccc(C)c2[nH]1` was tested, and the growth was 109%.
